Records with an inconclusive call do not appear. The source made the active and inactive calls. Unless noted, the call rests on the fitted dose curve; in most records, active means well fitted curve in the direction sought with a large enough effect; inconclusive means small, poorly fitted or top-dose-only effect, or another doubt; inactive means no such curve, though single readings can be large; an effect the other way counts as inactive or inconclusive.
Legend:
[1] = qHTS for inhibitors of adenylyl cyclases using a fission yeast platform: a pilot screen against the NCATS LOPAC library (AID 1347410);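 further: plate controls were DMSO vehicle for no effect and DPI positive control for full effect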; conditions: S. pombe CHP2027, fbp1-GFP fluorescence, 18 h, yeast expressing mammalian AC9 and human GNAS; series mostly up to 57.5 µM
How it was run: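 S. pombe CHP2027 (AC9-GNAS-PDE4D2) carrying a PKA-repressed fbp1-GFP reporter was exposed to LOPAC compounds (final up to 57 µM) for 18 h at 30C in the dark, in EMM with histidine, lysine and uracil; GFP gain-of-signal read by laser scanning cytometry.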

[2] = target: Single-stranded DNA cytosine deaminase (Homo sapiens) (UniProt Q9GZX7); experiment: Validation qHTS assay for inhibitors of Activation Induced Cytidine Deaminase (AID): AID signal (AID 1347429); conditions: Recombinant AID, FRET ssDNA deamination with UDG, fluorescence; series mostly up to 115 µM; further: on the % scale 0 is the no-effect control and ±100 the full control effect
Chain of Single-stranded DNA cytosine deaminase (Homo sapiens) (Q9GZX7 whole entry, looked up): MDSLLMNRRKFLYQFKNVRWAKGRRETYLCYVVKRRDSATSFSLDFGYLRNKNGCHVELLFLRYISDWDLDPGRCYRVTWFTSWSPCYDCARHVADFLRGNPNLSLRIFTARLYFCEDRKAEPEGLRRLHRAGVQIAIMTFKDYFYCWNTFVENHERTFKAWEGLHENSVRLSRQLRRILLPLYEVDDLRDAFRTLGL
How it was run: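 Compounds (final up to 114 uM) preincubated with AID plus UDG; 250 nM DJC20/DJC23 substrate mix (4x stock) added, 4 hr at room temperature, then NaOH, 30 min. Read 1 fluorescence at 540 nm excitation, 590 nm emission.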

[3] = Primary qHTS for inhibitors of La Crosse Virus (LACV) - induced cell death in SH-SY5Y cells (AID 1508616); conditions: SH-SY5Y LACV cytopathicity rescue, ATP luminescence, 6 d; series mostly up to 4.29 µM;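 further: top concentration of the series differs between compounds; 0% = infected DMSO wells and 100% = uninfected DMSO wells; higher means more rescue of cells from virus-induced death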
How it was run: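 Rescue of virus-induced death was read as ATPLite luminescence after 6 days at 37C, scaled between DMSO wells with LACV and without virus. Cells were SH-SY5Y, 6000/well, infected at 0.01 MOI after compound addition.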

[4] = target: Calcium and integrin-binding protein 1 (Homo sapiens) (UniProt Q99828); experiment: Validation qHTS for Identification of Calcium Integrin Binding protein 1 (CIB1) Competitor (AID 1508618); conditions: CIB1-GST / FITC-alphaIIb peptide fluorescence polarization; series mostly up to 114 µM; further: on the % scale 0 is the no-effect control and ±100 the full control effect
Chain of Calcium and integrin-binding protein 1 (Homo sapiens) (Q99828 whole entry, looked up): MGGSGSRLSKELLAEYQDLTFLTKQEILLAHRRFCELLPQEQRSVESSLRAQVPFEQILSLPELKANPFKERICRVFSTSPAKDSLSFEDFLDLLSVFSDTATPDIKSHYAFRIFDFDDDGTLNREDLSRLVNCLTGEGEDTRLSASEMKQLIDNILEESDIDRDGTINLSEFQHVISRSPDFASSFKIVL
How it was run: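 In this qHTS validation, the LOPAC set (up to 114 uM) was tested for blocking CIB1 binding to a fluorescein-tagged alphaIIb peptide, with FP detection at 480/540 nm.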

[5] = Primary qHTS for small molecule stabilizers of the endoplasmic reticulum resident proteome: Secreted ER Calcium Modulated Protein (SERCaMP) assay (AID 1508630); conditions: SH-SY5Y GLuc-SERCaMP (Gaussia luciferase released on ER calcium loss) secretion, thapsigargin, luminescence; series mostly up to 38.4 µM; further: on the % scale 0 is the no-effect control and ±100 the full control effect
How it was run: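 The SH-SY5Y reporter protocol was run at 3 concentrations up to 38.3 uM (primary) or 11 concentrations (follow-up): 16 h compound, 100 nM thapsigargin for 4 h, then extracellular luciferase luminescence.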

[6] = qHTS to identify inhibitors of the type 1 interferon - major histocompatibility complex class I in skeletal muscle: primary screen against the NCATS Pharmaceutical Collection (AID 1347407); conditions: human skeletal muscle cells, IFN-b-induced MHC-I HiBiT luminescence, 24 h; series mostly up to 45.9 µM;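 further: luminescence of HiBiT knocked into endogenous HLA-B as interferon-induced MHC class I level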; further: potency means the concentration at half of the fitted maximal effect
How it was run: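 Immortalized human myoblasts (C25cl48) with HiBiT knocked into endogenous HLA-B*08:01 were stimulated with 4 ng/ml IFN-beta and treated with compounds (8-point, 1:5, top 46 uM final) for 24 h at 37 C; HiBiT lytic luminescence read.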

[7] = A High-Content qHTS Against Drug Library for the Identification of Small Molecules that Inhibit DYT1 Early Onset Primary Dystonia-Associated Cell Pathology (AID 1645839; calls by dose curve; further: potency means the concentration at half of the fitted maximal effect); conditions: HEK293 Flp-In EGFP-delE TorsinA, punctate imaging, 48 h; series mostly up to 46.1 µM
How it was run: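 Cells were seeded and left for 24 h, then dosed with compound alongside tetracycline induction of mutant EGFP-TorsinA. They were incubated for 48 h, fixed in 4% paraformaldehyde, permeabilized and imaged for mislocalization (%pathology) and cell count.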

[8] = target: Cytochrome P450 2D6 (Homo sapiens) (UniProt P10635); experiment: Cytochrome P450 family 2 subfamily D member 6 (CYP2D6) small molecule antagonists: luciferase biochemical (cell-free) qHTS assay (AID 1645840; active means well fitted curve in the direction sought with a large enough effect in the repeat runs; an effect the other way counts as inactive or inconclusive; further: nearly all actives have a fitted effect of over 55% in size; further: potency means the concentration at half of the fitted maximal effect); conditions: P450-Glo CYP2D6 enzyme, luciferin luminescence, 1 h; series mostly up to 57.4 µM
Chain of Cytochrome P450 2D6 (Homo sapiens) (P10635 whole entry, looked up): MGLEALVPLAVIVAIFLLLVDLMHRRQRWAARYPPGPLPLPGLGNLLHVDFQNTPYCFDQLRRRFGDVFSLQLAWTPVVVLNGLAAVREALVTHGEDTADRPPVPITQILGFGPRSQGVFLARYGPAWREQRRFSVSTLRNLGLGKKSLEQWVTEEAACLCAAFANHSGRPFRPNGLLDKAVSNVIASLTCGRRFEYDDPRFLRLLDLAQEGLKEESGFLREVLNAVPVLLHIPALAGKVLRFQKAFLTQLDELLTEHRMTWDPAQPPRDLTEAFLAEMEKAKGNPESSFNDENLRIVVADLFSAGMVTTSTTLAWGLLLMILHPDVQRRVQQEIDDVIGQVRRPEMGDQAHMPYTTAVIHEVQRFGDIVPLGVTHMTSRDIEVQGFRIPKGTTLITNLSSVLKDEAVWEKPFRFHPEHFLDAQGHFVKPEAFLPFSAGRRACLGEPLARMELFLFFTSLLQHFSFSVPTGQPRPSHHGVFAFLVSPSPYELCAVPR
How it was run: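 P450-Glo CYP2D6 system: proluciferin substrate converted by enzyme to luciferin, read by luminescence proportional to activity. Enzyme-substrate mix with compound 10 min at room temperature, then NADPH regeneration 1 h before detection reagent.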

[9] = target: Cytochrome P450 2C9 (Homo sapiens) (UniProt P11712); experiment: Cytochrome P450 family 2 subfamily C member 9 (CYP2C9) small molecule antagonists: luciferase biochemical (cell-free) qHTS assay (AID 1645842; active means well fitted curve in the direction sought with a large enough effect in the repeat runs; an effect the other way counts as inactive or inconclusive; further: nearly all actives have a fitted effect of over 55% in size; further: potency means the concentration at half of the fitted maximal effect); conditions: P450-Glo CYP2C9 enzyme assay, luciferin luminescence; series mostly up to 57.4 µM
Chain of Cytochrome P450 2C9 (Homo sapiens) (P11712 whole entry, looked up): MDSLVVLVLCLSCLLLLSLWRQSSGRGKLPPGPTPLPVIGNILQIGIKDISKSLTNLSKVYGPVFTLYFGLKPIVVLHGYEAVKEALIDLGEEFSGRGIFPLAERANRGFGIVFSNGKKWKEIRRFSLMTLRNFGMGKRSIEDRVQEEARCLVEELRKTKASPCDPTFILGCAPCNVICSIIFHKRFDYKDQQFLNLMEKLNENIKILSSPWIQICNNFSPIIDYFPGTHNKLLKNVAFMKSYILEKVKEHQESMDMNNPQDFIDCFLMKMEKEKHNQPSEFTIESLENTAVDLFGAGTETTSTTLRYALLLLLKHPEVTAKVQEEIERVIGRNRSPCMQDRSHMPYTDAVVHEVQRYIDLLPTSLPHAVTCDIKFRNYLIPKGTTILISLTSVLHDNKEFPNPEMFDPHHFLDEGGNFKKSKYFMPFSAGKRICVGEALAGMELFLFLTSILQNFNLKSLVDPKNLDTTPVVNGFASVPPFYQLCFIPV
How it was run: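 P450-Glo CYP2C9 system: proluciferin substrate with enzyme in mix containing 0.4% BSA, 10 min at room temperature, then NADPH regeneration solution added and incubated 1 h at 37C. Detection reagent stopped reaction; luminescence read after 20 min as RLU.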

[10] = target: Calcium and integrin-binding protein 1 (Homo sapiens) (UniProt Q99828); experiment: Primary qHTS for Identification of Calcium Integrin Binding Protein 1 (CIB1) Competitor (AID 1508620); conditions: CIB1-GST / FITC-alphaIIb peptide fluorescence polarization; series mostly up to 114 µM;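 further: GST tagged CIB1 binding a fluorescein labelled alphaIIb integrin peptide tracer; top concentration of the series differs between compounds; on the % scale 0 is the no-effect control and ±100 the full control effect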
How it was run: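 Fluorescence polarization competition: GST-tagged CIB1 (1 uM final) preincubated with compound 15 min at room temperature, then FITC-labelled alphaIIb peptide (100 nM final) added. After 15 min at room temperature, polarization read at Ex 480/Em 540.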

Papain (Carica papaya) = Papain (Carica papaya) (UniProt P00784); experiment: Primary qHTS assay for inhibitors of the protease papain (AID 1645873); conditions: papain Z-FR-AMC cleavage, AMC fluorescence; series mostly up to 49.8 µM
Chain of Papain (Carica papaya) (P00784 whole entry, looked up): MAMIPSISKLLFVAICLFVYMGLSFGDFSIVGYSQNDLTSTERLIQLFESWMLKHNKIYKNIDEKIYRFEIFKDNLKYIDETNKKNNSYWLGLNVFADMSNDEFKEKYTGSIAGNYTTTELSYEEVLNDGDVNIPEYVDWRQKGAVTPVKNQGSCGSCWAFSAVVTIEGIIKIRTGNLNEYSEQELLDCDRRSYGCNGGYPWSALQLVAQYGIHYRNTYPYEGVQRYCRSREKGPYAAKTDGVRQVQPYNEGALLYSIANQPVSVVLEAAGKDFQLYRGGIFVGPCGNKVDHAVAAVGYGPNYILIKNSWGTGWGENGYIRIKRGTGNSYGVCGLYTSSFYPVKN

[11] = target: Protein phosphatase 1D (Homo sapiens) (UniProt O15297); experiment: Rhodamine-PBP qHTS Assay for Modulators of WT P53-Induced Phosphatase 1 (WIP1) (AID 1347425); conditions: recombinant WIP1, Rhodamine-PBP phosphate fluorescence, real-time; series mostly up to 57.5 µM; further: % of control where 0% means no effect
Chain of Protein phosphatase 1D (Homo sapiens) (O15297 whole entry, looked up): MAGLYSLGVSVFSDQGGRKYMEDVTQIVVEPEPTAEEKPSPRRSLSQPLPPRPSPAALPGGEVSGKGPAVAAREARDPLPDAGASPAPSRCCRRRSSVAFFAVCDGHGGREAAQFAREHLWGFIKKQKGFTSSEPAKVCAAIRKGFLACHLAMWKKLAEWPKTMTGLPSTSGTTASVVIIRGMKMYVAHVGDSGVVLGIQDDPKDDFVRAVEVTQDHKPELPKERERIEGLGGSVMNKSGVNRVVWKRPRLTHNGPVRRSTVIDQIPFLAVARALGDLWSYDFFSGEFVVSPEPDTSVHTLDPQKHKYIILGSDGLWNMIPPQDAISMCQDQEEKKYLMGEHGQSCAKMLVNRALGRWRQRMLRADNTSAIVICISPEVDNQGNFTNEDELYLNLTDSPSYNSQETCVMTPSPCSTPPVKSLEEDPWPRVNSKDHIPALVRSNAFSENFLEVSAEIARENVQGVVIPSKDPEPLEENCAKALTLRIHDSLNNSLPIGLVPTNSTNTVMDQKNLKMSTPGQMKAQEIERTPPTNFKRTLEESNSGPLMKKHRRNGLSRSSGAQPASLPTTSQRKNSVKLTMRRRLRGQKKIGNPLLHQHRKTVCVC
How it was run: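 Steps: enzyme with Rh-PBP sensor and compounds, room-temperature incubation of 1 hr, baseline read, addition of VEPPL-pS-QETFS (10 uM final), kinetic fluorescence reads at 525/598 nm. Activity equals final minus baseline signal.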

[12] = target: Protein phosphatase 1D (Homo sapiens) (UniProt O15297); experiment: RapidFire Mass Spectrometry qHTS Assay for Modulators of WT P53-Induced Phosphatase 1 (WIP1) (AID 1347424); conditions: WIP1 dephosphorylation of phosphopeptide, RapidFire MS; series mostly up to 63 µM;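 further: plate controls were DMSO wells for no effect and GSK830371 inhibitor control at 10 µM for full effect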
How it was run: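 RapidFire MS readout of dephosphorylated VEPPL-S-QETFS product, with 1 uM isotope-labelled peptide standard. Reaction: 10 nM WIP1, 2 uM phosphopeptide substrate, 5 min, room temperature, after 1 h compound preincubation; stopped with 0.5% formic acid.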

[13] = Counterscreen qHTS for small molecule stabilizers of the endoplasmic reticulum resident proteome: GLuc-NoTag assay (AID 1508627); conditions: Gaussia luciferase NoTag secretion counterscreen, luminescence, thapsigargin 100 nM for final 4 h; series mostly up to 76.4 µM;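 further: SH-SY5Y cells given compound then 100 nM thapsigargin to empty ER calcium; 0% = thapsigargin alone and -100% = DMSO vehicle control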
How it was run: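 Counterscreen line: SH-SY5Y-GLuc-NoTag. Seed, 5 h; compound, 19 h; thapsigargin 100 nM, 4 h; 37C/5% CO2. Readout: secreted GLuc luminescence, coelenterazine 0.07x final, no lysis.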

[14] = Cell Viability qHTS for small molecule stabilizers of the endoplasmic reticulum resident proteome (AID 1508629); conditions: cell viability counter-screen, 100 nM thapsigargin for final 4 h
[15] = qHTS to identify inhibitors of the type 1 interferon - major histocompatibility complex class I in skeletal muscle: primary screen against the NCATS Mechanism Interrogation Plate v5.0 (MIPE) Libary (AID 1347411); conditions: iHSKM cells + IFN-b, HiBiT-tagged MHC-I luminescence, 24 h; series mostly up to 45.8 µM;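 further: plate controls were vehicle for no effect and reference inhibitor for full effect; nearly all actives have a fitted effect of over 65% in size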
How it was run: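 Luminescence from CRISPR HiBit-tagged endogenous HLA-B in human myoblasts reported MHC class I level after 24 h of IFN-beta (4 ng/ml) plus compound. Compounds ran as 11-point 1:3 series, top 46 uM final.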

CNCCC(Oc1ccccc1C)c1ccccc1 (configuration not stated)
inactive: outcome [1] | Potency [2] | Potency [3] | outcome [4] | Potency [5]

COc1cccc2c1C(=O)c1c(O)c3c(c(O)c1C2=O)C[C@@](O)(C(C)=O)C[C@@H]3O[C@H]1C[C@H](N)[C@H](O)[C@H](C)O1
inactive: Potency [5] | Potency [9]
active: Potency [6] 3.33 µM | Potency [7] 1.58 µM | Potency [8] 13.8 µM

CC(CCc1ccccc1)NCC(O)c1ccc(O)c(C(N)=O)c1 (configuration not stated)
inactive: outcome [1] | Potency [2] | Potency [3] | outcome [4] | Potency [10] | Potency (Papain (Carica papaya))

COc1cccc(CCc2ccccc2OCC(CN(C)C)OC(=O)CCC(=O)O)c1 (configuration not stated)
inactive: Potency [6] | outcome [11] | Potency [3] | Potency [10] | Potency [9]

CCC(=O)c1c(O)cc(O)cc1O
active: Potency [8] 24.5 µM | Potency [9] 15.5 µM
inactive: Potency [6] | Potency [3] | Potency [10] | Potency [5]

Oc1ccc(O)cc1
inactive: outcome [1] | Potency [12] | outcome [11] | Potency [2] | Potency [3] | outcome [4] | Potency [10] | outcome [13] | max response [14] -23.4% | Potency [9] | Potency (Papain (Carica papaya))

O=C1OC2(c3ccc(O)cc3Oc3cc(O)ccc32)c2ccccc21
inactive: Potency [6] | outcome [11] | Potency [3] | Potency [10] | Potency [5] | Potency [8] | Potency [9]
active: Potency [7] 7.08 µM

CC(=O)N/N=C/c1ccc([N+](=O)[O-])o1
inactive: Potency [6] | outcome [11] | Potency [3] | Potency [10] | Potency [5] | Potency [9]
active: Potency [8] 15.5 µM

Cc1c(C(N)=O)cc([N+](=O)[O-])cc1[N+](=O)[O-]
inactive: Potency [6] | outcome [11] | Potency [3] | Potency [10] | Potency [5] | Potency [7] | Potency [8] | Potency [9]

C[C@]12C=CC(=O)C=C1CC[C@@H]1[C@@H]2[C@@H](O)C[C@@]2(C)[C@H]1CC[C@]2(O)C(=O)CO
inactive: Potency [15] | Potency [12] | Potency [3] | Potency [10] | Potency [5] | Potency [7] | Potency [8] | Potency [9]

C[N+]1(CCCCC[N+]2(C)CCCC2)CCCC1
inactive: outcome [1] | Potency [2] | Potency [3] | outcome [4] | Potency [5] | Potency [8] | Potency (Papain (Carica papaya))

O=C(Nc1ccc(Cl)c(Cl)c1)C1CC1
inactive: Potency [12] | outcome [11] | Potency [3] | Potency [10] | Potency [5] | Potency [7] | Potency [8]

C1CCc2nnnn2CC1
inactive: outcome [1] | Potency [2] | Potency [3] | outcome [4] | Potency [5] | Potency (Papain (Carica papaya))

CCCC1O[C@@H]2C[C@H]3[C@@H]4CCC5=CC(=O)C=C[C@]5(C)[C@H]4[C@@H](O)C[C@]3(C)[C@]2(C(=O)CO)O1 (some centres not stated)
active: Potency [9] 15.1 µM
inactive: outcome [1] | Potency [2] | Potency [3] | outcome [4] | Potency [5] | Potency (Papain (Carica papaya))

C[C@@H]1C(=O)NC2=Nc3cccc(Cl)c3CN21
inactive: outcome [1] | Potency [2] | Potency [3] | outcome [4] | Potency (Papain (Carica papaya))

CN1C2CCC1CC(OC(=O)c1c[nH]c3ccccc13)C2 (configuration not stated)
inactive: outcome [1] | Potency [2] | outcome [4] | outcome [13] | Potency (Papain (Carica papaya))

CC1(C)CCC(NC(=O)[C@@H](N)CCC(=O)O)CC1
inactive: outcome [1] | Potency [2] | Potency [3] | outcome [4] | Potency [5] | Potency (Papain (Carica papaya))

Source: PubChem BioAssay (NCATS)
